Drawing on PubChem BioAssay (NCI), this text covers growth inhibition for eight compounds.

The nature of assay [1]: NCI Yeast Anticancer Drug Screen. Data for the rad50 strain (AID 155).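 Further: 0% = growth of vehicle-only cultures of the same strain.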 Particulars: S. cerevisiae rad50 strain growth inhibition, active compounds read high. An outline of the steps: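 Inhibition values express reduced yeast growth in compound-treated cultures relative to vehicle-treated controls.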
The nature of assay [2]: NCI Yeast Anticancer Drug Screen. Data for the mec2-1 strain (AID 157). Particulars: S. cerevisiae mec2-1 strain, active compounds read high. A digest of the protocol: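 Cells of the genetically defined mec2-1 yeast strain are incubated with test compound. Inhibition of growth is calculated against vehicle-treated controls.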
A short description of assay [3]: NCI Yeast Anticancer Drug Screen. Data for the sgs1 mgt1 strain (AID 161).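 Further: 0% = growth of cultures given vehicle only.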 Particulars: S. cerevisiae sgs1 mgt1 strain, active compounds read high. An outline of the steps: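 Mutant yeast exposed to compound; growth scored against vehicle-only wells.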
A short description of assay [4]: NCI Yeast Anticancer Drug Screen. Data for the cln2 rad14 strain (AID 165).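 Further: 0% = growth equal to vehicle treated cultures.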 Particulars: S. cerevisiae cln2 rad14 strain, active compounds read high. A digest of the protocol: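 The screen exposed genetically defined yeast (cln2 rad14) to test compounds and scored growth inhibition relative to vehicle-treated controls.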
A short description of assay [5]: NCI Yeast Anticancer Drug Screen. Data for the bub3 strain (AID 167). Particulars: S. cerevisiae bub3 mutant strain, active compounds read high. A digest of the protocol: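 Steps: expose the mutant yeast strain to compound; grow alongside vehicle-treated cultures; measure growth; express inhibition against the vehicle cultures.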
Assay [6] can be described thus: NCI Yeast Anticancer Drug Screen. Data for the mlh1 rad18 strain (AID 175). Particulars: S. cerevisiae mlh1 rad18 strain growth inhibition, active compounds read high. A digest of the protocol: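 Compound-treated yeast growth, normalised to vehicle controls. Strain bears defined DNA repair mutations.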
Setting [7] is: at 5.0 µM (retest, dose inferred, filed as 0.5).
Where [8] appears, read: at 50.0 µM (retest, dose inferred, filed as 5.0).

This is part of a sample that, as a whole, favours compounds with a hit. Of some 79,000 tested, about 15% had one in any assay. Values without a mark were called inactive. Activity calls are given as the source filed them. No stated cut-off is given here; in the data, active means growth inhibition above about 70%; inactive means the rest.

As to `O=[N+]([O-])c1csc([N+](=O)[O-])c1`, the growth inhibition was 99% (active) in assay [1] (setting [7]); 99% (active) in assay [1] (setting [8]); 99.3% (active) in assay [1] (at 50.0 µM); 97% (active) in assay [2] (setting [7]); 99% (active) in assay [2] (setting [8]); 99.7% (active) in assay [2] (at 50.0 µM). The growth inhibition in assay [3] (setting [7]) was 95% (active); in assay [3] (setting [8]), 99% (active); in assay [3] (at 50.0 µM), 99.5% (active); in assay [4] (setting [7]), 75% (active); in assay [4] (setting [8]) it was 99% (active); in assay [4] (at 50.0 µM), 98.8% (active). Moreover, the growth inhibition was 89% (active) in assay [5] (setting [7]); 99% (active) in assay [5] (setting [8]); 99.2% (active) in assay [5] (at 50.0 µM); 99% (active) in assay [6] (setting [7]); 99% (active) in assay [6] (setting [8]); 99.3% (active) in assay [6] (at 50.0 µM).
With `Cc1ccc(C(Cc2ccc(N3C(N)=NC(N)=NC3(C)C)cc2)C(=O)Nc2ccc(S(=O)(=O)F)cc2)cc1` (centres undefined), the growth inhibition is 7% in assay [1] (setting [7]); 99% (active) in assay [1] (setting [8]); 99.2% (active) in assay [1] (at 50.0 µM); 45% in assay [2] (setting [7]); 99% (active) in assay [2] (setting [8]); 99.6% (active) in assay [2] (at 50.0 µM). Moreover, the growth inhibition in assay [3] (setting [7]) was 1%; in assay [3] (setting [8]), 99% (active); in assay [3] (at 50.0 µM) it was 99.8% (active); in assay [4] (setting [7]), 7%; in assay [4] (setting [8]), 99% (active); in assay [4] (at 50.0 µM), 98.8% (active). In addition, the growth inhibition in assay [5] (setting [7]) was -1%; in assay [5] (setting [8]), 99% (active); in assay [5] (at 50.0 µM), 98.8% (active); in assay [6] (setting [7]), 4%; in assay [6] (setting [8]) it was 99% (active); in assay [6] (at 50.0 µM), 99.5% (active).
Regarding `CCC[CH2][Sn]1([CH2]CCC)[O]CC(c2ccccn2)C[O]1`, the growth inhibition is 36% in assay [1] (setting [7]); 98% (active) in assay [1] (setting [8]); 87.2% (active) in assay [1] (at 50.0 µM); 28% in assay [2] (setting [7]); 98% (active) in assay [2] (setting [8]); 90.7% (active) in assay [2] (at 50.0 µM). In addition, the growth inhibition is 34% in assay [3] (setting [7]); 98% (active) in assay [3] (setting [8]); 88.2% (active) in assay [3] (at 50.0 µM); 21% in assay [4] (setting [7]); 97% (active) in assay [4] (setting [8]); 89.5% (active) in assay [4] (at 50.0 µM). In addition, the growth inhibition was 37% in assay [5] (setting [7]); 99% (active) in assay [5] (setting [8]); 89% (active) in assay [5] (at 50.0 µM); 44% in assay [6] (setting [7]); 98% (active) in assay [6] (setting [8]); 87.4% (active) in assay [6] (at 50.0 µM).
For the compound `CCN1/C(=C\c2ccc3cc(C)ccc3[n+]2CC)[Se]c2ccccc21`, the growth inhibition in assay [1] (setting [7]) is 98% (active); in assay [1] (setting [8]), 98% (active); in assay [1] (at 50.0 µM) it was 99.2% (active); in assay [2] (setting [7]), 100% (active); in assay [2] (setting [8]), 100% (active); in assay [2] (at 50.0 µM), 99.4% (active). Moreover, the growth inhibition in assay [3] (setting [7]) is 95% (active); in assay [3] (setting [8]) it was 99% (active); in assay [3] (at 50.0 µM), 99.5% (active); in assay [4] (setting [7]), 98% (active); in assay [4] (setting [8]) it was 94% (active); in assay [4] (at 50.0 µM) it was 99.5% (active). The growth inhibition in assay [5] (setting [7]) is 95% (active); in assay [5] (setting [8]) it was 99% (active); in assay [5] (at 50.0 µM), 97% (active); in assay [6] (setting [7]), 99% (active); in assay [6] (setting [8]), 99% (active); in assay [6] (at 50.0 µM), 99.5% (active).
As for `COC1CC2C(C[CH]1[Hg][Cl])C2(Cl)Cl` (centres undefined), the growth inhibition in assay [1] (setting [7]) is 99% (active); in assay [1] (setting [8]), 99% (active); in assay [1] (at 50.0 µM), 99.5% (active); in assay [2] (setting [7]) it was 100% (active); in assay [2] (setting [8]), 100% (active); in assay [2] (at 50.0 µM), 99.6% (active). Also, the growth inhibition in assay [3] (setting [7]) is 100% (active); in assay [3] (setting [8]), 99% (active); in assay [3] (at 50.0 µM), 99.5% (active); in assay [4] (setting [7]) it was 99% (active); in assay [4] (setting [8]) it was 99% (active); in assay [4] (at 50.0 µM) it was 99.2% (active). Also, the growth inhibition in assay [5] (setting [7]) is 99% (active); in assay [5] (setting [8]) it was 99% (active); in assay [5] (at 50.0 µM), 98% (active); in assay [6] (setting [7]) it was 99% (active); in assay [6] (setting [8]), 99% (active); in assay [6] (at 50.0 µM), 99.5% (active).
Turning to `O=[N+]([O-])c1ccc(O)c(Cl)c1`, the growth inhibition in assay [1] (setting [7]) was -3%; in assay [1] (setting [8]), 41%; in assay [1] (at 50.0 µM) it was 68.7%; in assay [2] (setting [7]) it was -2%; in assay [2] (setting [8]), 54%; in assay [2] (at 50.0 µM) it was 78.9% (active). Besides, the growth inhibition was -4% in assay [3] (setting [7]); 44% in assay [3] (setting [8]); 66% in assay [3] (at 50.0 µM); -12% in assay [4] (setting [7]); 57% in assay [4] (setting [8]); 52.2% in assay [4] (at 50.0 µM). Besides, the growth inhibition in assay [5] (setting [7]) was -5%; in assay [5] (setting [8]), 25%; in assay [5] (at 50.0 µM), 64.5%; in assay [6] (setting [7]), -5%; in assay [6] (setting [8]) it was 53%; in assay [6] (at 50.0 µM) it was 70.8% (active).
For `[CH3][Sn]([Br])([Br])[CH2]CCCBr`, the growth inhibition was 22% in assay [1] (setting [7]); 95% (active) in assay [1] (setting [8]); 89.7% (active) in assay [1] (at 50.0 µM); 10% in assay [2] (setting [7]); 94% (active) in assay [2] (setting [8]); 93.4% (active) in assay [2] (at 50.0 µM). Further, the growth inhibition is 23% in assay [3] (setting [7]); 97% (active) in assay [3] (setting [8]); 73.2% (active) in assay [3] (at 50.0 µM); 7% in assay [4] (setting [7]); 93% (active) in assay [4] (setting [8]); 86.1% (active) in assay [4] (at 50.0 µM). For the same compound, the growth inhibition in assay [5] (setting [7]) is 13%; in assay [5] (setting [8]), 93% (active); in assay [5] (at 50.0 µM), 90.7% (active); in assay [6] (setting [7]), 27%; in assay [6] (setting [8]), 86% (active); in assay [6] (at 50.0 µM), 85.1% (active).
For the compound `Nc1ncc(CCCCc2ccc(NC(=O)Nc3ccc(S(=O)(=O)F)cc3)cc2)c(N)n1`, the growth inhibition in assay [1] (setting [7]) is -1%; in assay [1] (setting [8]), 60%; in assay [1] (at 50.0 µM) it was 98.5% (active); in assay [2] (setting [7]), -15%; in assay [2] (setting [8]), 60%; in assay [2] (at 50.0 µM) it was 99.5% (active). Also, the growth inhibition in assay [3] (setting [7]) is -17%; in assay [3] (setting [8]), 75% (active); in assay [3] (at 50.0 µM), 99.2% (active); in assay [4] (setting [7]), -8%; in assay [4] (setting [8]), 57%; in assay [4] (at 50.0 µM), 92.8% (active). Besides, the growth inhibition in assay [5] (setting [7]) is -4%; in assay [5] (setting [8]), 48%; in assay [5] (at 50.0 µM) it was 98.8% (active); in assay [6] (setting [7]) it was 4%; in assay [6] (setting [8]) it was 84% (active); in assay [6] (at 50.0 µM), 99.2% (active).
